Assay results as given in PubChem BioAssay (NCATS).
Records with an inconclusive call do not appear. Active and inactive are the calls of the source. The call rests on the fitted dose curve; in most records, active means well fitted curve in the direction sought with a large enough effect; inconclusive means small, poorly fitted or top-dose-only effect, or another doubt; inactive means no such curve, though single readings can be large; an effect the other way counts as inactive or inconclusive.

What was measured:
[1] = qHTS of pediatric cancer cell lines to identify multiple opportunities for drug repurposing: Confirmatory screen for SJ-GBM2 cells (AID 1347116); further: nearly all actives have a fitted effect of over 60% in size
Method in brief: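 Viability measured as metabolically active cells via CellTiter-Glo luminescence following 48 hours of compound exposure, 11-point dilutions in confirmatory testing. 500-1,000 cells/well plated 5 hours before dosing; controls were DMSO and 2.3 µM bortezomib.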

[2] = qHTS of pediatric cancer cell lines to identify multiple opportunities for drug repurposing: Confirmatory screen for MG 63 (6-TG R) cells (AID 1347119); further: nearly all actives have a fitted effect of over 55% in size
Method in brief: (§1)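 Cells (500-1,000/well) in growth media were settled 5 h at 37 degrees C, then given compounds for 48 h. Viability was read as CellTiter-Glo luminescence. Primary runs used MIPE at 11 points (0.78 nM-46 µM) and NPC at 8 points (0.59 nM-46 µM); follow-ups used 11 points.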

[3] = qHTS of pediatric cancer cell lines to identify multiple opportunities for drug repurposing: Confirmatory screen for control Hh wild type fibroblast cells (AID 1347121); further: nearly all actives have a fitted effect of over 70% in size
Method in brief: as §1

[4] = qHTS of pediatric cancer cell lines to identify multiple opportunities for drug repurposing: Confirmatory screen for U-2 OS cells (AID 1347122); further: nearly all actives have a fitted effect of over 65% in size
Method in brief: as §1

[5] = qHTS of pediatric cancer cell lines to identify multiple opportunities for drug repurposing: Confirmatory screen for Rh41 cells (AID 1347123); further: nearly all actives have a fitted effect of over 60% in size
Method in brief: as §1

[6] = qHTS of pediatric cancer cell lines to identify multiple opportunities for drug repurposing: Confirmatory screen for RD cells (AID 1347124);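 further: cells exposed to compound for 48 h before viability readout; nearly all actives have a fitted effect of over 65% in size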
Method in brief: as §1

[7] = qHTS of pediatric cancer cell lines to identify multiple opportunities for drug repurposing: Confirmatory screen for Saos-2 cells (AID 1347127); further: nearly all actives have a fitted effect of over 60% in size
Method in brief: as §1

[8] = qHTS of pediatric cancer cell lines to identify multiple opportunities for drug repurposing: Confirmatory screen for OHS-50 cells (AID 1347128);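 further: compound exposure lasted 48 h at 37 degrees C; nearly all actives have a fitted effect of over 55% in size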
Method in brief: as §1

[9] = qHTS of pediatric cancer cell lines to identify multiple opportunities for drug repurposing: Confirmatory screen for SK-N-SH cells (AID 1347129);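 further: cells exposed to compound for 48 h before viability read; nearly all actives have a fitted effect of over 60% in size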
Method in brief: as §1

[10] = qHTS of pediatric cancer cell lines to identify multiple opportunities for drug repurposing: Confirmatory screen for BT-37 cells (AID 1347117); further: nearly all actives have a fitted effect of over 55% in size
Method in brief: as §1

[11] = qHTS of pediatric cancer cell lines to identify multiple opportunities for drug repurposing: Confirmatory screen for Rh30 cells (AID 1347126); further: nearly all actives have a fitted effect of over 55% in size
Method in brief: as §1

[12] = qHTS of pediatric cancer cell lines to identify multiple opportunities for drug repurposing: Confirmatory screen for Rh18 cells (AID 1347125); further: nearly all actives have a fitted effect of over 55% in size
Method in brief: as §1

[13] = system: Zika virus NS2B-NS3 protease; experiment: Primary screen GU AMC qHTS for Zika virus inhibitors (AID 1347154); further: nearly all actives have a fitted effect of over 70% in size
Method in brief: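 Unlinked Zika NS2B hydrophilic domain/NS3 protease domain noncovalent complex (25 nM final) in 10 mM Tris-HCl pH 8.0, 0.01% Tween 20, with AMC peptide substrate. Fluorescence (ex 340, em 450 nm) change over 15 min, room temperature; percent inhibition fitted to 4-parameter Hill equation.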

[14] = qHTS of pediatric cancer cell lines to identify multiple opportunities for drug repurposing: Confirmatory screen for TC32 cells (AID 1347118);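 further: cells exposed to compound for 48 h before the read; nearly all actives have a fitted effect of over 65% in size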
Method in brief: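 Luminescent CellTiter-Glo read-out of metabolically active TC32 cells after 48 h compound exposure. Primary: MIPE 11-point, 0.78 nM–46 µM; NPC 8-point, 0.59 nM–46 µM. Confirmatory: 11-point dilutions.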

[15] = qHTS of pediatric cancer cell lines to identify multiple opportunities for drug repurposing: Confirmatory screen for NB-EBc1 cells (AID 1347115);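 further: cells exposed to compound for 48 h before the viability read; nearly all actives have a fitted effect of over 45% in size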
Method in brief: as §1

Furin (Homo sapiens) = Furin (Homo sapiens) (UniProt P09958); experiment: Furin counterscreen qHTS for Zika virus inhibitors (AID 1347149); further: nearly all actives have a fitted effect of over 70% in size
Method in brief: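 Counterscreen measures cleavage of 2 microM BOC-RVRR-AMC, below its ~15 microM Km, by 5 nM full-length human furin at pH 7.0 after a 15-min compound preincubation. Inhibition derives from the 15-min fluorescence increase at 37C.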

Measured: Potency
Potency means the concentration at half of the fitted maximal effect.

Sequence of Furin (Homo sapiens) (P09958 whole entry, looked up): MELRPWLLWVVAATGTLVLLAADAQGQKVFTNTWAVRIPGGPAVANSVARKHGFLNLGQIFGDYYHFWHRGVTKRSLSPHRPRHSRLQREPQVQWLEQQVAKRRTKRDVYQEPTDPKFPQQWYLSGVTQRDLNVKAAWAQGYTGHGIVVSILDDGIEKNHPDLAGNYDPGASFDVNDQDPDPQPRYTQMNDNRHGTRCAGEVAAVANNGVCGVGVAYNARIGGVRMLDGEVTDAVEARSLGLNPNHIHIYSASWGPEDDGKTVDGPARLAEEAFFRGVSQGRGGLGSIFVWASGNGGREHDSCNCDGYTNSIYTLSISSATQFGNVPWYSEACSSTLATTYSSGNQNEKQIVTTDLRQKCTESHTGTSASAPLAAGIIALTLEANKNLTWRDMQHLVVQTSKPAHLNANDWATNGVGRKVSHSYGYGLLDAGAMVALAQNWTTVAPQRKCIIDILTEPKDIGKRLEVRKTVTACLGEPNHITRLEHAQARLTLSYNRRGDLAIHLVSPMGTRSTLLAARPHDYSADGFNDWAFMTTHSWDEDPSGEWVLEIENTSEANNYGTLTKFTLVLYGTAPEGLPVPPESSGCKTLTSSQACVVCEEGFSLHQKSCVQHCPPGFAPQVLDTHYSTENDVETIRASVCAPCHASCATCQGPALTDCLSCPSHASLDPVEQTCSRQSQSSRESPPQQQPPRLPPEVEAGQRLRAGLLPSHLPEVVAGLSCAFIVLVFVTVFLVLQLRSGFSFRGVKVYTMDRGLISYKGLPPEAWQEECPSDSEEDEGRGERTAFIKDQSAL

C=CCn1c(=O)c2cnc(Nc3ccc(N4CCN(C)CC4)cc3)nc2n1-c1cccc(C(C)(C)O)n1
inactive: [3]
active: [1] 737 nM | [2] 1310 nM | [4] 1650 nM | [5] 1170 nM | [6] 737 nM | [7] 1310 nM | [8] 1040 nM | [9] 3320 nM

COc1cc(Nc2ncc(F)c(Nc3ccc4c(n3)N(COP(=O)(O)O)C(=O)C(C)(C)O4)n2)cc(OC)c1OC
active: [10] 10400 nM | [2] 2330 nM | [4] 4140 nM | [5] 3290 nM | [6] 16500 nM | [11] 2330 nM | [7] 7370 nM | [8] 5220 nM | [9] 2350 nM

CC(=O)Nc1nc(C)c(-c2ccc(Cl)c(S(=O)(=O)NCCO)c2)s1
inactive: [13]
active: [10] 18500 nM | [2] 2330 nM | [4] 14700 nM | [5] 5850 nM | [12] 11700 nM | [11] 14700 nM | [7] 16500 nM | [8] 11700 nM

CC(C)(C)c1cc(NC(=O)Nc2ccc(-c3cn4c(n3)sc3cc(OCCN5CCOCC5)ccc34)cc2)no1
inactive: [13]
active: [1] 16500 nM | [10] 18500 nM | [14] 3290 nM | [4] 20800 nM | [5] 13100 nM | [8] 16500 nM | [9] 20900 nM

CC(C)(C)c1cc(C(C)(C)C)c(NC(=O)c2c[nH]c3ccccc3c2=O)cc1O
active: [15] 16500 nM | [6] 29300 nM | [7] 16500 nM
inactive: [11] | [13]

COc1cc2c(NC3CCN(C(C)C)CC3)nc(C3CCCCC3)nc2cc1OCCCN1CCCC1
active: [10] 26100 nM | [14] 4140 nM | [6] 26100 nM | [9] 7430 nM
inactive: [3] | [4] | [11] | [13]

C=CC(=O)Nc1cccc(Oc2nc(Nc3ccc(N4CCN(C)CC4)cc3)ncc2Cl)c1
active: [15] 18500 nM | [14] 1170 nM | [3] 20800 nM | [4] 2610 nM | [5] 2610 nM | [7] 2930 nM | [8] 5220 nM | [9] 2960 nM
inactive: [13]

CNC(=O)c1nn(C)c2c1C(C)(C)Cc1cnc(Nc3ccc(N4CCN(C)CC4)cc3)nc1-2
inactive: [3] | [13]
active: [1] 657 nM | [10] 1040 nM | [14] 1650 nM | [4] 1310 nM | [5] 3290 nM | [6] 233 nM | [12] 4650 nM | [11] 928 nM | [8] 5850 nM | [9] 1180 nM

CC(C)c1cc(C(=O)N2Cc3ccc(CN4CCN(C)CC4)cc3C2)c(O)cc1O
active: [10] 414 nM | [14] 465 nM | [4] 414 nM | [5] 585 nM | [6] 522 nM | [12] 657 nM | [11] 585 nM | [9] 469 nM
inactive: [3] | [13]

CC(C)(C)c1cnc(CSc2cnc(NC(=O)C3CCNCC3)s2)o1
active: [1] 414 nM | [10] 261 nM | [4] 1310 nM | [5] 329 nM | [6] 585 nM | [7] 465 nM | [8] 329 nM | [9] 935 nM
inactive: [3] | [13]

CC(C)C[C@H](NC(=O)CNC(=O)c1cc(Cl)ccc1Cl)B(O)O
active: [1] 185 nM | [4] 928 nM | [5] 165 nM | [6] 465 nM | [12] 369 nM | [9] 418 nM
inactive: [14] | [13]

Cc1ccc(C(N)=O)cc1Nc1nccc(-c2cn(C(C)C)c3cnccc23)n1
inactive: [2] | [3] | [13]
active: [1] 21400 nM | [10] 6760 nM | [14] 7590 nM | [4] 15100 nM | [5] 13500 nM | [7] 21400 nM | [8] 12000 nM | [9] 6790 nM

CN(C)CCCN=c1c2ccccc2n(C)c2[nH]c(=O)n(C)c(=O)c12
active: [10] 18500 nM | [5] 23300 nM
inactive: [2] | [3] | [4] | [7] | [9] | [13]

CC(C)(C)OC(=O)Nc1ccc(-c2cc(C(=O)NCCCCCCC(=O)NO)no2)cc1
inactive: [3] | [13]
active: [1] 4140 nM | [4] 1470 nM | [5] 1850 nM | [6] 5220 nM | [12] 4650 nM | [11] 10400 nM | [9] 2350 nM

NC(=O)c1cccc2cn(-c3ccc([C@@H]4CCCNC4)cc3)nc12
active: [10] 5220 nM | [14] 1650 nM | [13] 24100 nM
inactive: [1] | [3] | [4] | [12] | [7] | [9]

CCn1nnc2c(N3CCOCC3)nc(-c3ccc(NC(=O)Nc4ccc(C(=O)N5CCN(C)CC5)cc4)cc3)nc21
active: [1] 737 nM | [10] 329 nM | [14] 293 nM | [5] 522 nM | [6] 414 nM | [12] 1040 nM | [11] 928 nM | [7] 657 nM | [8] 1170 nM | [9] 5900 nM

COC(=O)Nc1ccc(-c2nc(N3CCOCC3)c3cnn(C4CCN(Cc5cccnc5)CC4)c3n2)cc1
inactive: [13]
active: [10] 928 nM | [2] 1850 nM | [4] 11700 nM | [5] 1310 nM | [11] 5850 nM | [9] 14800 nM

CCn1cc(-c2ccnc3[nH]c(-c4cccc(CN(C)C)c4)cc23)c(-c2ccc(NC(=O)N(C)C)cc2)n1
active: [1] 928 nM | [10] 5220 nM | [14] 46.5 nM | [2] 1850 nM | [5] 1850 nM | [6] 1040 nM | [12] 16500 nM | [11] 293 nM | [7] 16500 nM | [9] 2960 nM | Furin (Homo sapiens) 21500 nM

CC(C)(O)c1cc2nc(-c3cnc(N)nc3)nc(N3CCOCC3)c2s1
active: [10] 1650 nM | [14] 827 nM | [12] 1650 nM | [7] 1650 nM | [8] 2930 nM | [9] 935 nM
inactive: [13]
